The values that follow come from PubChem BioAssay (NCATS).

The structures appear in SMILES notation. Results filed as inconclusive are left out. The source made the active and inactive calls. The call rests on the fitted dose curve; in most records, active means well fitted cell-killing curve with a large enough effect; inconclusive means small, poorly fitted or top-dose-only effect, or effect the other way; inactive means no such curve, though single readings can be large or run the other way.

Assay [1] can be described thus: Quantitative High-Throughput drug screen in 47 multiple myeloma cell lines against the NCATS MIPE library collection: OCIMY1_PLB cell viability assay (AID 1918979). Further: nearly all actives have a fitted effect of over 35% in size. The method, boiled down: (§1)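 ATP-based luminescence (CellTiter-Glo, 5 min RT incubation) quantified surviving cells following two days' treatment with MIPE 4.0 agents at 37 °C, 5% CO2.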
A short description of assay [2]: Quantitative High-Throughput drug screen in 47 multiple myeloma cell lines against the NCATS MIPE library collection: MM1S_ATCC cell viability assay (AID 1918980). Further: nearly all actives have a fitted effect of over 45% in size. The method in brief: as §1
Assay [3] can be described thus: Quantitative High-Throughput drug screen in 47 multiple myeloma cell lines against the NCATS MIPE library collection: L363_DSMZ cell viability assay (AID 1918984). Further: nearly all actives have a fitted effect of over 40% in size. Particulars: L363 myeloma viability, CellTiter-Glo ATP luminescence, 48 h; viability (% of control): at 45.8 µM (top of the series). The method, boiled down: as §1
Assay [4] can be described thus: Quantitative High-Throughput drug screen in 47 multiple myeloma cell lines against the NCATS MIPE library collection: KMS34_JCRB cell viability assay (AID 1918985). Further: nearly all actives have a fitted effect of over 40% in size. The method, boiled down: as §1
Assay [5] in a line: Quantitative High-Throughput drug screen in 47 multiple myeloma cell lines against the NCATS MIPE library collection: OCIMY5_PLB cell viability assay (AID 1918988). Further: nearly all actives have a fitted effect of over 65% in size. The method, boiled down:
as §1

Assay [6] in a line: Quantitative High-Throughput drug screen in 47 multiple myeloma cell lines against the NCATS MIPE library collection: OPM1_PLB cell viability assay (AID 1918989). Further: nearly all actives have a fitted effect of over 40% in size. The method, boiled down: as §1
Assay [7] in a line: Quantitative High-Throughput drug screen in 47 multiple myeloma cell lines against the NCATS MIPE library collection: OCIMY7_PLB cell viability assay (AID 1918987). Further: nearly all actives have a fitted effect of over 65% in size. Particulars: OCI-MY7 myeloma viability, CellTiter-Glo ATP, 48 h; viability (% of DMSO): at 45.8 µM (top of the series). The method in brief: as §1
Assay [8] is described as follows: Quantitative High-Throughput drug screen in 47 multiple myeloma cell lines against the NCATS MIPE library collection: MM1R_ATCC cell viability assay (AID 1918981). Further: nearly all actives have a fitted effect of over 35% in size. The method in brief: as §1
Assay [9] in a line: Quantitative High-Throughput drug screen in 47 multiple myeloma cell lines against the NCATS MIPE library collection: LP1_DSMZ cell viability assay (AID 1918982). Further: nearly all actives have a fitted effect of over 35% in size. The method in brief: as §1
Assay [10] is described as follows: Quantitative High-Throughput drug screen in 47 multiple myeloma cell lines against the NCATS MIPE library collection: KMS28PE_JCRB cell viability assay (AID 1918983). Further: nearly all actives have a fitted effect of over 35% in size. The method in brief:
as §1
Potency means the concentration at half of the fitted maximal effect.

Consider `CC(NCCc1ccc(O)cc1)C(O)c1ccc(O)cc1` (stereo not drawn), for which the Potency result in assay [1], in assay [3], in assay [4] and in [6] was “inactive” each time. Moreover, the Potency in [2] is 5.9 µM (active); in assay [5], 0.132 µM (active).
As to `C[C@H](c1ccc(F)cc1CCCC(=O)O)N(c1cc(F)ccc1F)S(=O)(=O)c1ccc(Cl)cc1`, the Potency result in assay [1] is “inactive”. For the same molecule, the results for the Potency in assay [2], in assay [7] and in assay [5] were 10.5 µM (active), 13.2 µM (active) and 14.8 µM (active), respectively.
With `C=C[C@@H]1CN2CCC1C[C@@H]2C(O)c1ccnc2ccc(OC)cc12` (stereo partly drawn), the Potency result in assay [1] and in assay [3] was “inactive” throughout. For the same molecule, the Potency in [8] was 18.7 µM (active); in [5] it was 3.32 µM (active).
`O=C(CCCN1CCN(c2ccc(F)cc2)CC1)NC1c2ccccc2CSc2ccccc21` (stereo not drawn): the Potency was 10.5 µM (active) in assay [2]; 18.7 µM (active) in assay [8]; 2.96 µM (active) in assay [9]; 11.8 µM (active) in assay [10]; 4.69 µM (active) in [3]; 16.6 µM (active) in [5]. Further, the Potency in assay [6] is 10.5 µM (active).
For the molecule `COc1ccc(-c2oc3c(CC=C(C)C)c(O)cc(O)c3c(=O)c2O)cc1`, the Potency entry in assay [1] and in assay [6] was “inactive” in each case. The Potency was 20.9 µM (active) in assay [8], 5.9 µM (active) in assay [7] and 14.8 µM (active) in assay [5].
Take `CC(C)n1c(C=C[C@H](O)C[C@H](O)CC(=O)O)c(-c2ccc(F)cc2)c2ccccc21`: the Potency entry in [1] is “inactive”. Further, the figures for the Potency in assay [3], in assay [7] and in [6] were 4.18 µM (active), 4.18 µM (active) and 5.26 µM (active), respectively.
With `CCNC(=O)Nc1ccc(Oc2ncnc(N)c2C=NOC)cc1Cl`, the Potency in assay [1] is 23.5 µM (active); in assay [7] it was 2.64 µM (active); in assay [5], 14.8 µM (active). Also, the Potency result in assay [8] and in assay [6] was “inactive” in each case.
As for `CN(C)CCOc1cc(-c2cn[nH]c2)ccc1NC(=O)C1COc2ccccc2O1` (stereo not drawn), the Potency result in [1] is “inactive”. For the same molecule, the Potency in [8] is 13.2 µM (active); in assay [4], 9.35 µM (active).
Consider `O=C1Nc2ccc(I)cc2C1=Cc1cc(Br)c(O)c(Br)c1`, for which the Potency result in assay [1] and in assay [8] was “inactive” throughout. Moreover, the Potency in assay [5] is 8.33 µM (active); in [6] it was 10.5 µM (active).
As to `O=C(O)CCC=CCC[C@@H]1[C@H](N2CCCCC2)[C@@H](O)C[C@@H]1OCc1ccc(-c2ccccc2)cc1`, the Potency result in [2], in assay [8], in assay [9], in [10], in [3] and in assay [4] was “inactive” each time. Further, the Potency entry in [5] was “inactive”.
For `CCCCC(C=O)NC(=O)C(CC(C)C)NC(=O)OCc1ccccc1` (stereo not drawn), the Potency entry in [1] and in assay [3] was “inactive” throughout. The values for the Potency in assay [9] and in assay [10] were 20.9 µM (active) and 23.5 µM (active), respectively.
Consider `O=[N+]([O-])c1ccc(Nc2ccccc2-c2ccccc2)c2nonc12`, for which the Potency entry in [1] and in assay [4] was “inactive” throughout. Also, the Potency in assay [3] is 16.6 µM (active); in assay [7], 18.7 µM (active); in assay [6] it was 26.4 µM (active).
`O=C(Nc1ccc(OC(F)(F)F)cc1)c1sccc1NCc1ccnc2ccccc12`: the Potency in assay [2] is 20.9 µM (active); in assay [8] it was 20.9 µM (active); in assay [9] it was 20.9 µM (active); in assay [10], 20.9 µM (active); in assay [4], 10.5 µM (active); in assay [7], 16.6 µM (active). The Potency is 2.96 µM (active) in assay [5] and 20.9 µM (active) in assay [6].
On to `CCOC(=O)[C@H]1O[C@H]1C(=O)N[C@@H](CC(C)C)C(=O)NCCC(C)C`, for which the Potency entry in assay [1], in assay [9] and in assay [7] was “inactive” in each case. Moreover, in [5], the Potency is 29.6 µM (active).
For the molecule `CCC=CC[C@H]1C(=O)CC[C@@H]1CC(=O)OC`, the Potency entry in [1], in assay [9], in assay [10], in assay [3], in assay [4] and in assay [6] was “inactive” throughout.
As to `Cc1ccc(NC(=O)Nc2cc(C(F)(F)F)ccc2F)cc1Nc1ccc2c(c1)NC(=O)C2=Cc1ccc[nH]1`, the Potency in assay [1] is 23.5 µM (active); in assay [8], 26.4 µM (active); in [3] it was 7.43 µM (active); in assay [7], 2.96 µM (active); in assay [5], 23.5 µM (active); in [6], 4.69 µM (active).
With `O=C1CCCC(=O)C1C(=O)c1ccc(C(F)(F)F)cc1[N+](=O)[O-]`, the Potency in assay [2] was 18.7 µM (active). The Potency result in [8], in assay [9], in [10], in assay [3], in [7] and in assay [6] was “inactive” in each case.
As to `NC(=O)c1ccc(N(C(N)=O)c2c(F)cccc2F)nc1-c1ccc(F)cc1F`, the Potency result in assay [1], in assay [9] and in [10] was “inactive” each time.
As for `O=C1NC(=O)C(c2cnc3ccccn23)=C1c1cn2c3c(cccc13)CN(C(=O)N1CCOCC1)CC2`, in assay [1], the Potency entry was “inactive”. Further, the Potency is 3.32 µM (active) in assay [8]; 0.0093 µM (active) in assay [3]; 0.0743 µM (active) in [7]; 0.372 µM (active) in assay [5]; 10.5 µM (active) in assay [6].
`Cc1ccccc1-n1c(Cn2nc(-c3cccc(O)c3)c3c(N)ncnc32)nc2cccc(C)c2c1=O`: the Potency was 1.32 µM (active) in assay [2]; 9.35 µM (active) in assay [8]; 11.8 µM (active) in assay [9]; 9.35 µM (active) in [10]; 2.35 µM (active) in [3]; 3.32 µM (active) in assay [4]. Further, the values for the Potency in assay [7], in [5] and in [6] were 2.96 µM (active), 10.5 µM (active) and 2.35 µM (active), respectively.
As to `C#CCN(C)CC1=Cc2ccccc2Oc2ccccc21`, the Potency result in assay [1] and in assay [6] was “inactive” throughout. The values for the Potency in assay [10] and in assay [5] were 18.7 µM (active) and 20.9 µM (active), respectively.
Regarding `C=C1c2cccc(O)c2C(O)=C2C(=O)[C@@]3(O)C(O)=C(C(N)=O)C(=O)[C@@H](N(C)C)[C@@H]3[C@@H](O)[C@H]12`, the Potency result in assay [1] and in [3] was “inactive” in each case. For the same molecule, the Potency was 20.9 µM (active) in assay [8], 9.35 µM (active) in assay [7], 18.7 µM (active) in assay [5] and 23.5 µM (active) in assay [6].
As for `COC(=O)N1CCN(Cc2cccc(NC(=O)Nc3ccc(C)nc3)c2F)CC1`, the Potency result in [1], in assay [4] and in assay [6] was “inactive” in each case.
Consider `COc1ccc2c(c1)CC[C@H]1[C@@H]2CC[C@]2(C)[C@@H](NCCCCCCN3C(=O)C=CC3=O)CC[C@H]12`, for which the Potency result in assay [1], in assay [10] and in assay [4] was “inactive” each time.
